Data from the supplement of paper PMC10849652.
Targets with a hit are over-represented here; the source holds about 7,900 in all. About 0.6% of all pairs of compound and target were hits.

Key:
Assay in all cases: log2 fold change, soluble protein after heating vs DMSO (PISA); higher = thermal stabilisation; K562 cells, 10 uM, 30 min; active = over 0.2 and 3.5 SD of the protein, either way, in both replicates (recomputed)
[1] = compound: NC(=O)Nc1cc(-c2cccc(F)c2)sc1C(=O)N[C@H]1CCCNC1
Procedure, shortened: (§1)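 K562 cells at 2×10^6 cells/mL were treated with 10 μM compound for 30 min. Aliquots were heated for 3 min across 48°C-58°C, pooled, and extracted in PBS with 0.5% NP-40 at 4°C; soluble protein was the supernatant after 21,000xg for 90 min. Soluble protein was quantified by TMTpro 16plex LC-MS/MS with channel sums equalised, and reported as log2 fold change in thermal stability against DMSO controls, with values from duplicates.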

[2] = compound: NC(=O)c1cnc(N[C@@H]2CCCC[C@@H]2N)nc1Nc1cccc(-n2nccn2)c1
Procedure, shortened: as §1

[3] = compound: NC1(c2ccc(-c3nc4ccn5c(=O)[nH]nc5c4cc3-c3ccccc3)cc2)CCC1
Procedure, shortened: as §1

[4] = compound: NCC(=O)Nc1ccc(-n2nc(C(F)(F)F)cc2-c2ccc3c(ccc4ccccc43)c2)cc1
Procedure, shortened: as §1

entinostat = compound: Nc1ccccc1NC(=O)c1ccc(CNC(=O)OCc2cccnc2)cc1 [entinostat]
Procedure, shortened: as §1

citarinostat = compound: O=C(CCCCCCNC(=O)c1cnc(N(c2ccccc2)c2ccccc2Cl)nc1)NO [citarinostat]
Procedure, shortened: as §1

silmitasertib = compound: O=C(O)c1ccc2c(c1)nc(Nc1cccc(Cl)c1)c1ccncc12 [silmitasertib]
Procedure, shortened: as §1

[5] = compound: O=C1NC(=O)C(c2cnc3ccccn23)=C1c1cn2c3c(cc(F)cc13)CN(C(=O)N1CCCCC1)CC2
Procedure, shortened: as §1

[6] = compound: c1cc(OCCN2CCCCC2)cc(-c2n[nH]c3ccc(-c4nnc[nH]4)cc23)c1
Procedure, shortened: as §1

vorinostat = compound: O=C(CCCCCCC(=O)Nc1ccccc1)NO [vorinostat]
Procedure, shortened: as §1

Measured: log2 fold change

IL27RA (UniProt Q6UWB1)
inactive: [1] -0.077 | [2] -0.091 | [3] -0.116 | [4] -0.123 | entinostat 0.016 | citarinostat 0.082 | silmitasertib 0.009 | [5] 0.154 | [6] -0.172

LNPEP (UniProt Q9UIQ6)
inactive: [1] 0.037 | [2] 0.011 | [3] -0.037 | [4] 0.019 | entinostat -0.028 | vorinostat -0.007 | citarinostat 0.056 | silmitasertib 0.002 | [5] 0.004 | [6] -0.022

LPGAT1 (UniProt Q92604)
UniProt Q92604, sequence (Q92604 whole entry, looked up): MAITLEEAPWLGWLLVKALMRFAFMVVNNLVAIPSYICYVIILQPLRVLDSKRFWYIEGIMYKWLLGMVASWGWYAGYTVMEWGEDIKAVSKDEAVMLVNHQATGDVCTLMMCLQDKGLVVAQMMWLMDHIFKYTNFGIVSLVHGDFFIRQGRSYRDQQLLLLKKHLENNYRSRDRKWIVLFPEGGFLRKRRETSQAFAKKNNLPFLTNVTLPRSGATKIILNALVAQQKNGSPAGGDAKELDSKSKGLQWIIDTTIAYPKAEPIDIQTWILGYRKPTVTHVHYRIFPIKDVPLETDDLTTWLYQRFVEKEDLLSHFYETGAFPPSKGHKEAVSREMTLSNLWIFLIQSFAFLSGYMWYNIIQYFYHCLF
inactive: [1] 0.038 | [2] 0.048 | [3] -0.102 | [4] 0.063 | entinostat -0.047 | citarinostat 0.157 | silmitasertib -0.015 | [5] -0.015 | [6] -0.108

MAP4 isoform 5 (UniProt P27816)
active: [5] 0.423
inactive: [1] 0.135 | [2] 0.087 | [3] 0.109 | entinostat 0.075 | citarinostat -0.121 | silmitasertib 0.012 | [6] 0.074

ITGA2B (UniProt P08514)
inactive: [1] 0.085 | [2] -0.222 | [4] -0.009 | entinostat -0.009 | [5] 0.02
active: vorinostat -0.495

INTS5 (UniProt Q6P9B9)
inactive: [1] 0.015 | [2] -0.116 | [3] -0.079 | [4] -0.175 | entinostat 0.014 | silmitasertib -0.006 | [5] -0.076

MED8 isoform 2 (UniProt Q96G25)
inactive: [1] 0.048 | [2] 0.2 | [3] 0.038 | [4] 0.303 | entinostat -0.107 | citarinostat 0.035 | silmitasertib 0.079 | [5] -0.043 | [6] -0.092

MED7 (UniProt O43513)
inactive: [1] 0.034 | [2] 0.122 | [4] -0.041 | entinostat -0.16 | [5] -0.085

IMMP1L (UniProt Q96LU5)
inactive: [1] -0.062 | [2] -0.055 | [3] -0.103 | [4] -0.037 | entinostat 0.005 | citarinostat 0.044 | silmitasertib -0.132 | [5] -0.088 | [6] 0.017

IL10RB (UniProt Q08334)
active: entinostat -0.431
inactive: [1] -0.113 | [2] -0.121 | [4] -0.031 | vorinostat 0.109 | citarinostat 0.055 | [5] 0.062 | [6] -0.026

MASTL (UniProt Q96GX5)
UniProt Q96GX5, sequence (Q96GX5 whole entry, looked up): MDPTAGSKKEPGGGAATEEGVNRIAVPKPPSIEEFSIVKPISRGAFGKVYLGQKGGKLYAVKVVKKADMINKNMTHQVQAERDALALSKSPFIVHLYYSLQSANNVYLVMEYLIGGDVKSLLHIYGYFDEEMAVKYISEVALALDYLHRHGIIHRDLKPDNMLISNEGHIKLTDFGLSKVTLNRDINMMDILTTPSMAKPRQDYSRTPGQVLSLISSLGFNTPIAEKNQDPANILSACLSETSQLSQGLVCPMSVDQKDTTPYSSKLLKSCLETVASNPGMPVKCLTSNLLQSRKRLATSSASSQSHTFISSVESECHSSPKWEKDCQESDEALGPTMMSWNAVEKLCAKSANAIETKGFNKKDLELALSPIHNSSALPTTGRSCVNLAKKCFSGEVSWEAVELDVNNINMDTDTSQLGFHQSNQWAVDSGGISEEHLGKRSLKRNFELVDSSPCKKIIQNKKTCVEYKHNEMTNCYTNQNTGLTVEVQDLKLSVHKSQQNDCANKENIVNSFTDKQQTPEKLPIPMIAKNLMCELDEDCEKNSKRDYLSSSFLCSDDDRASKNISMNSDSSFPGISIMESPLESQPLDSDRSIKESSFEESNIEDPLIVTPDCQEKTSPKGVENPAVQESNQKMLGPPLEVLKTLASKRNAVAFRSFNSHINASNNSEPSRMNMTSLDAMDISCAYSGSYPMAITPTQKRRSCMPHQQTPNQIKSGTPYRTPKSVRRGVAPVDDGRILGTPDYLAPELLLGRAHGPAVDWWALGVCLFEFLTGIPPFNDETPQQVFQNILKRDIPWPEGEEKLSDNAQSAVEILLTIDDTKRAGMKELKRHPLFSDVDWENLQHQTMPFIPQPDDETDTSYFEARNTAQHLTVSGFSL
inactive: [1] 0.123 | [2] -0.018 | [3] 0.144 | [4] -0.004 | entinostat 0.053 | citarinostat -0.018 | silmitasertib 0.123 | [5] 0.039 | [6] 0.002

MELK (UniProt Q14680)
inactive: [1] -0.384 | [2] -0.128 | entinostat -0.052 | vorinostat 0.062 | citarinostat -0.001 | [5] -0.016 | [6] -0.366

MAPK14 (UniProt Q16539)
inactive: [1] -0.019 | [2] -0.047 | [3] -0.136 | [4] -0.033 | entinostat 0.022 | vorinostat 0.027 | citarinostat 0.051 | silmitasertib 0.37 | [6] 0.058

MED22 (UniProt Q15528)
active: [6] 0.322
inactive: [1] 0.042 | [2] 0.029 | [3] 0.064 | [4] 0.023 | entinostat 0.049 | citarinostat -0.243 | silmitasertib -0.01 | [5] -0.074

MFAP3 (UniProt P55082)
inactive: [1] 0.043 | [2] -0.04 | [4] -0.09 | entinostat -0.052 | [5] -0.243

METAP1D (UniProt Q6UB28)
UniProt Q6UB28, sequence (Q6UB28 whole entry, looked up): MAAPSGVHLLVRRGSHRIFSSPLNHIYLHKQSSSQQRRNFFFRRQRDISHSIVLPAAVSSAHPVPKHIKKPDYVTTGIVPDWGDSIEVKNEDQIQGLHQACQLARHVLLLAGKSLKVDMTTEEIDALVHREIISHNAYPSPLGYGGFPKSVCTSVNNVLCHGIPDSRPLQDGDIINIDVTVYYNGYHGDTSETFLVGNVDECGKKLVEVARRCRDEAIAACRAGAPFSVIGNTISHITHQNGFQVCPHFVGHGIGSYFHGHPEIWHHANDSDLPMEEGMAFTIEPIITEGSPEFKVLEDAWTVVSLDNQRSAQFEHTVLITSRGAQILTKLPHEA
inactive: [1] 0.061 | [2] 0.252 | [3] -0.033 | [4] 0.073 | entinostat -0.071 | citarinostat 0.098 | silmitasertib 0.064 | [5] -0.099 | [6] -0.04

MAGED1 isoform 2 (UniProt Q9Y5V3)
inactive: [1] 0.098 | [2] -0.029 | [4] -0.258 | entinostat 0 | [5] 0.262

MAP3K20 isoform 2 (UniProt Q9NYL2)
UniProt Q9NYL2, sequence (Q9NYL2 whole entry, looked up): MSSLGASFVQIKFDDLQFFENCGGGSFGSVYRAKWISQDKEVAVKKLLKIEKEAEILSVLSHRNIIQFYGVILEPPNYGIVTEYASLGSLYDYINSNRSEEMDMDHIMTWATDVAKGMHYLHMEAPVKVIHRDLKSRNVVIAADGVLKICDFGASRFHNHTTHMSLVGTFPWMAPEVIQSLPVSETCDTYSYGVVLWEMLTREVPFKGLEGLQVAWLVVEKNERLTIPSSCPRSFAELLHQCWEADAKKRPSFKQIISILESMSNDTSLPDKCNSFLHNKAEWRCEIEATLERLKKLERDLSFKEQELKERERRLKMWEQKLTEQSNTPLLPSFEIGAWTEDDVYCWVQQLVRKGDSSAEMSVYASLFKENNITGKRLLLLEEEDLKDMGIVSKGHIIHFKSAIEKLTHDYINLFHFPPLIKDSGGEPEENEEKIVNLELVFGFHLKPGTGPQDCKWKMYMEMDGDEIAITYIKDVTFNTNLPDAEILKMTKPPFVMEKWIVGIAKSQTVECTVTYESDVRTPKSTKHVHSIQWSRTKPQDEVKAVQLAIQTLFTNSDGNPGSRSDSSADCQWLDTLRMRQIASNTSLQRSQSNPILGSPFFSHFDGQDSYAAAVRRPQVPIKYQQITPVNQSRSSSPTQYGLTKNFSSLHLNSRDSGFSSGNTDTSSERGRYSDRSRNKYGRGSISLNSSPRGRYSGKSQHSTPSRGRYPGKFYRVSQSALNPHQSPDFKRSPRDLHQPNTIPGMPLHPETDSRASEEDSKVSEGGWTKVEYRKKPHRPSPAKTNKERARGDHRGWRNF
inactive: [1] 0.09 | [2] -0.041 | [3] 0.099 | entinostat 0.056 | silmitasertib 0.009 | [5] -0.008

MED12 isoform 2 (UniProt Q93074)
UniProt Q93074, sequence (Q93074 whole entry, looked up): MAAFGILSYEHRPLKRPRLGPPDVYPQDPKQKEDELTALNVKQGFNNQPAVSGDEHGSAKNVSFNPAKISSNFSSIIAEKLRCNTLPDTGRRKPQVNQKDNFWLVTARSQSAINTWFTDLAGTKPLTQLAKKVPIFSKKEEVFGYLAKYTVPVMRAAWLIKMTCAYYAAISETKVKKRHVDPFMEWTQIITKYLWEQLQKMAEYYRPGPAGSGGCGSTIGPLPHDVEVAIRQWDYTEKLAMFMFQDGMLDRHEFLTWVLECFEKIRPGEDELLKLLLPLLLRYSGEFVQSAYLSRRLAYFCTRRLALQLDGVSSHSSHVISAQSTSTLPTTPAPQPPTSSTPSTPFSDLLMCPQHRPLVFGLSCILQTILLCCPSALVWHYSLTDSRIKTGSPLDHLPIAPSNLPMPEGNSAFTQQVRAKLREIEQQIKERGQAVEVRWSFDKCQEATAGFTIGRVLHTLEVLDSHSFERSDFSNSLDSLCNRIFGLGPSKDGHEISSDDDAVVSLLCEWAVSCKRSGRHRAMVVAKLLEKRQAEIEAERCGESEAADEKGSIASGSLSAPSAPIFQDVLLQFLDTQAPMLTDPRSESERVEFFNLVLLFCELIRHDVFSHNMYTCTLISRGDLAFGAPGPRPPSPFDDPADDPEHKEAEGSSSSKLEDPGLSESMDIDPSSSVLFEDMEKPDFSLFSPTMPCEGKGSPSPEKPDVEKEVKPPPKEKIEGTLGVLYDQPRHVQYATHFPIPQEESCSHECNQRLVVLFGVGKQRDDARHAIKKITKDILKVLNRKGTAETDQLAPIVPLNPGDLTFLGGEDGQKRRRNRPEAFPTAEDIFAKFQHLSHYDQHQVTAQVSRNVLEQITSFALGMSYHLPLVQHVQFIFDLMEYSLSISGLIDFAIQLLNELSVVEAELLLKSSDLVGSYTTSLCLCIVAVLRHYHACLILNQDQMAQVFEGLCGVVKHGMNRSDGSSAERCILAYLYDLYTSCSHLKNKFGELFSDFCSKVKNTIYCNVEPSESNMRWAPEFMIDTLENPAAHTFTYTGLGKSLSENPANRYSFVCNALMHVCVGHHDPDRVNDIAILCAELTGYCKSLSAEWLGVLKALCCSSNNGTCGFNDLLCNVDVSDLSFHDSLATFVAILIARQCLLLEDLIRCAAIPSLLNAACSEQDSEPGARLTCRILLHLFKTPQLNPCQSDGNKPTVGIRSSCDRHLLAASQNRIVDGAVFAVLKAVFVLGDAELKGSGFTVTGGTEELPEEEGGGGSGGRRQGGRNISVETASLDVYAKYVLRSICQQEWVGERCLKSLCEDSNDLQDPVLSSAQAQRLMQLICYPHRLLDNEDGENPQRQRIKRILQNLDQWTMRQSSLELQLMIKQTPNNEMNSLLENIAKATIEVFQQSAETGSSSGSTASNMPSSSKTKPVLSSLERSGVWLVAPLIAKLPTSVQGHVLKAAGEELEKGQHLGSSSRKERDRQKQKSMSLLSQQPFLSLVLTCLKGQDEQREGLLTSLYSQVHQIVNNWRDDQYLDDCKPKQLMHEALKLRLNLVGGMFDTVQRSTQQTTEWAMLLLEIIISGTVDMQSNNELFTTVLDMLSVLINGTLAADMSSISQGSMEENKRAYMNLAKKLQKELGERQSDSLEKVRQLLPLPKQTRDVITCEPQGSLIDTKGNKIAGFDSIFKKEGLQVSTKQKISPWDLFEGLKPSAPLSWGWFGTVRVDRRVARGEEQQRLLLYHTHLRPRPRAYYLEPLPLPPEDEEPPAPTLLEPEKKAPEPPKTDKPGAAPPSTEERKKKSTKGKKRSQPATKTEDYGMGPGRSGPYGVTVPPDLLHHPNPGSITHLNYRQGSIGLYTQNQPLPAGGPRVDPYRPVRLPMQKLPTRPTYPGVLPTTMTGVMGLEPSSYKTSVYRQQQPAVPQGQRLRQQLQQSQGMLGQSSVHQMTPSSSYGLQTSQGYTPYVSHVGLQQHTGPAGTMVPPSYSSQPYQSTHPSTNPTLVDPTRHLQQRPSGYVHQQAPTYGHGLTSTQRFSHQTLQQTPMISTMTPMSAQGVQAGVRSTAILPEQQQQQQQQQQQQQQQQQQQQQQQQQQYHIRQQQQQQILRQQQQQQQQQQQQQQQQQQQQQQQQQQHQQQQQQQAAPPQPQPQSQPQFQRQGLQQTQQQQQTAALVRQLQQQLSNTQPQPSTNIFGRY
inactive: [1] 0.022 | [2] -0.455 | [3] -0.191 | entinostat 0.066 | vorinostat 0.22 | citarinostat 0.181 | silmitasertib 0.016 | [5] -0.005 | [6] -0.311

MAN2B2 (UniProt Q9Y2E5)
inactive: [1] 0.063 | [2] -0.099 | [3] -0.262 | [4] 0.089 | entinostat -0.018 | citarinostat 0.089 | silmitasertib -0.029 | [5] -0.058 | [6] -0.005

LRBA, A0A494BZW2
inactive: [1] 0.036 | [2] -0.031 | [3] -0.114 | entinostat 0.232 | vorinostat -0.032 | citarinostat 0.03 | silmitasertib 0.011 | [5] 0.063 | [6] 0.028

MAP2K7 isoform 4 (UniProt O14733)
UniProt O14733, sequence (O14733 whole entry, looked up): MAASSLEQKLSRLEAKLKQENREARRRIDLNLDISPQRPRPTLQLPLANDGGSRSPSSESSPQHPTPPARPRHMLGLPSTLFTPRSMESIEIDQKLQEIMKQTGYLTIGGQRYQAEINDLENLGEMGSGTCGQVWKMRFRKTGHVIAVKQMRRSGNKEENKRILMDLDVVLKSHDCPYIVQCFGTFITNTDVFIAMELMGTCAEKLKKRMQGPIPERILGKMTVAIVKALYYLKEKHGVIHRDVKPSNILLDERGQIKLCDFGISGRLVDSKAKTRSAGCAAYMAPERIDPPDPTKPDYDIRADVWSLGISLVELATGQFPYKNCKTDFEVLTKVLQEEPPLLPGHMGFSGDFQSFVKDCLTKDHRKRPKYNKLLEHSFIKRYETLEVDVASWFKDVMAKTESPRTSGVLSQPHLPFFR
inactive: [1] 0.008 | [2] -0.051 | [3] -0.078 | [4] -0.015 | entinostat 0.015 | vorinostat 0.084 | citarinostat 0.041 | silmitasertib -0.019 | [5] -0.052 | [6] -0.044

ITM2B (UniProt Q9Y287)
inactive: [1] -0.036 | [2] 0.091 | [3] -0.144 | [4] 0.021 | entinostat -0.083 | citarinostat -0.006 | [5] 0.109 | [6] -0.178
active: silmitasertib 0.38

LYN isoform 2 (UniProt P07948)
inactive: [1] 0.162 | [2] 0.014 | [4] -0.073 | entinostat -0.155 | [5] 0.082

IP6K1 (UniProt Q92551)
inactive: [1] -0.039 | [2] -0.253 | [3] -0.457 | entinostat 0.089 | vorinostat 0.138 | citarinostat -0.02 | silmitasertib -0.059 | [5] -0.048
active: [6] 0.858

LMBR1 isoform 3 (UniProt Q8WVP7)
inactive: [1] 0.047 | [2] -0.11 | [3] -0.104 | [4] -0.048 | entinostat 0.071 | vorinostat -0.016 | silmitasertib 0.014 | [5] -0.141

MARK2 (UniProt E9PC69)
inactive: [1] -0.513 | [2] -0.401 | [4] -0.213 | entinostat 0.101 | citarinostat 0.024 | [5] 0.082 | [6] -0.28

LUC7L3 (UniProt O95232)
inactive: [1] -0.203 | [2] -0.017 | [3] 0.058 | [4] -0.076 | entinostat -0.051 | vorinostat -0.008 | citarinostat 0.083 | silmitasertib -0.156 | [5] 0.086 | [6] -0.086
